Screening data deposited in PubChem by National Center for Advancing Translational Sciences (NCATS).
CRE-bla Fsk: alters forskolin-stimulated CRE reporter signaling in CHO cells. CHO CRE-bla reporter (cAMP response element driving beta-lactamase), forskolin EC10, beta-lactamase ratio. Potency, µM (highest dose often 38.2 µM), without a hit: top-dose activity change, negative = inhibition, actives largely listed as activators. actives 2.5% (n = 71,000). AID 662; active means well fitted activation curve with a large enough effect in the signal ratio, with a control signal flat, not every such curve was filed as active; inconclusive means small, poorly fitted or top-dose-only effect, or effect the other way, or a change in a side signal; the % refers to the signal ratio; further: potency means the concentration at half of the fitted maximal effect; % of control where 0% means no effect
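AC50 values, positive or negative, reflect shifts in EC10 NKH 477-induced CRE-bla reporter activity in CHO cells. Incubation lasted 3 h at 37 °C before CCF4 substrate (2 h, room temperature) and ratiometric 460/530 nm reading.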
HSD17B inhib: inhibitors of human HSD17B10 dehydrogenase; Q99714; recombinant HSD17B10, NADH fluorescence kinetic; Potency, µM (highest dose often 57.1 µM), inactives show top-dose activity change, negative = inhibition, usual class: inhibitors; actives 7.6% (n = 75,000); AID 893;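 further: the protocol describes HADH2 (HSD17B10) and not the HSD17B4 of the title; potency means the concentration at half of the fitted maximal effect; on the % scale 0 is the no-effect control and ±100 the full control effect; nearly all actives have a fitted effect of over 70% in size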
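Enzyme plus compound, 15 min room temperature; substrate mix added (NAD+ 1 mM, beta-hydroxybutyryl-CoA 90 uM final); plates read kinetically for NADH fluorescence. HADH2 was His-tagged, E. coli-derived, 20 nM.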
AID923: qHTS Assay for Allosteric/Competitive Inhibitors of Caspase-1: Spectroscopic Profiling in AFC Spectral Region; compound fluorescence, AFC spectral region (405/520 nm); Potency, µM (highest dose often 57.5 µM), inactives show top-dose fluorescence increase, actives largely listed as activators; actives 1.1% (n = 75,000); further: potency means the concentration at half of the fitted maximal effect; 0% is about no effect
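Baseline compound fluorescence (AFC region, 405 nm ex/520 nm em) taken from the intercept of kinetic reads with 50 nM caspase-1 and 5 uM Ac-WEHD-AFC; normalized to an on-plate AFC standard curve; compounds titrated up to 57 uM.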
A350 autofl: compound fluoresces in the Alexa 350 spectral region | Compound autofluorescence, 340/450 nm, Alexa 350 dye-equivalents; stronger effect = higher value | max dye-equivalent concentration, M | actives 11% (n = 59,000) | AID 590; in the data active means max dye-equivalent concentration above about 10 nM; inconclusive means mostly about 1.1 nM to 9.6 nM
HADH2 inhib: inhibitors of human HADH2 dehydrogenase | Potency, µM (series often up to 57.1 µM), without a hit: top-dose activity change, negative = inhibition, usual class: inhibitors | actives 3.4% (n = 73,000) | recombinant HADH2, NADH fluorescence, beta-hydroxybutyryl-CoA | AID 886; further: potency means the concentration at half of the fitted maximal effect; on the % scale 0 is the no-effect control and ±100 the full control effect; nearly all actives have a fitted effect of over 60% in size
Target sequence (Q99714 whole entry, looked up, one chain of several): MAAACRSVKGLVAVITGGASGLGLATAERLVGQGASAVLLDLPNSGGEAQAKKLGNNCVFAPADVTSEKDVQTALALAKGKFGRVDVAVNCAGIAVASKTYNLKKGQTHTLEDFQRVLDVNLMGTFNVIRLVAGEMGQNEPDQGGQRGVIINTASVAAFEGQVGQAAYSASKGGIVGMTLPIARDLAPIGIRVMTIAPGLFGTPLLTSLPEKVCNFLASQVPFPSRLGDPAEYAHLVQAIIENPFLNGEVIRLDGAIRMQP
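20 nM HADH2 + cpd, 15 min RT; add 1 mM NAD+/90 uM beta-hydroxybutyryl-CoA; kinetic fluorescence 360/450 nm, 4 min. Tris-HCl pH 9.0, 0.01% Tween-20.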
4-MU autofl: 4-MU region autofluorescence. actives 11% (n = 59,000). AID 589. max dye-equivalent concentration, M. compound autofluorescence, 340/450 nm, 4-MU equivalents; stronger effect = higher value; in the data active means max dye-equivalent concentration above about 10 nM; inconclusive means mostly about 1.1 nM to 9.6 nM
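Compounds in 100 mM Tris, pH 8.0, sat 15 min at room temperature before fluorescence was read at 340 nm excitation/450 nm emission; a per-plate six-point 4-MU standard curve converted signals to dye-equivalent concentration at each compound concentration.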
* marks the source's active call; other numbers are inactive results; [ ] = dose if it differs, or a comment. A selection: hits, their analogues and other compounds. The true share with any hit is near 14%. Unless noted, the call rests on the fitted dose curve; in most records, active means well fitted curve in the direction sought with a large enough effect; inconclusive means small, poorly fitted or top-dose-only effect, or another doubt; inactive means no such curve, though single readings can be large; an effect the other way counts as inactive or inconclusive.

What do the screens show for `CCC(CC)(CC(=O)Nc1cccc(/C=C/c2nc(C3CCC3)cs2)c1)C(=O)O`?
HSD17B inhib: 25µM*; AID923: -1%; HADH2 inhib: 13µM*

How did CO[C@@H]1COC(=O)[C@H]2CCCN2C(=O)[C@@H](C)COC(=O)C/C=C\[C@H]1C do in these assays?
HSD17B inhib: 3%[11.4 µM]; AID923: -1%[11.5 µM]; HADH2 inhib: 8%[11.4 µM]

Results for CC(C(=O)NC1CCCC1)N(Cc1ccco1)C(=O)c1snc(C(=O)NC2CCCC2)c1N (centres undefined) ?
CRE-bla Fsk: 0%; HSD17B inhib: 32µM*; AID923: 3%; A350 autofl: 7.4e-08M*; HADH2 inhib: -23%; 4-MU autofl: 8.2e-08M*

Results for CCOC(=O)CSc1nnc(-c2ccc(S(=O)(=O)N3CCOCC3)cc2)n1-c1ccccc1 ?
CRE-bla Fsk: 12%; HSD17B inhib: 20µM*; AID923: 0%; A350 autofl: inactive; HADH2 inhib: -21%; 4-MU autofl: inactive

Results for CC1(C)Cc2c(sc3nc(-c4cc5ccccc5o4)n(N)c(=O)c23)CO1 ?
CRE-bla Fsk: 13%; HSD17B inhib: -2%; AID923: 2%; A350 autofl: 1.2e-07M*; HADH2 inhib: 0%; 4-MU autofl: 1.2e-07M*

Results for C[N+](C)([O-])CCC=C1c2ccccc2CCc2ccccc21 ?
CRE-bla Fsk: 4%[7.6 µM]; HSD17B inhib: 8%[11.4 µM]; AID923: 3%[11.5 µM]; A350 autofl: inactive; HADH2 inhib: 2%[11.4 µM]; 4-MU autofl: inactive

Results for Cc1ccc2oc(-c3ccccc3C(=O)O)cc(=O)c2c1 ?
CRE-bla Fsk: -1%; HSD17B inhib: -30%; AID923: 0%; A350 autofl: inactive; HADH2 inhib: -15%; 4-MU autofl: inactive

Results for COC(=O)N1CCC2(CC1)CCN(c1ncccn1)CC2 ?
CRE-bla Fsk: inconclusive; HSD17B inhib: -24%; AID923: 2%; A350 autofl: inactive; HADH2 inhib: -1%; 4-MU autofl: inactive

How did N#CC1=C(SCC(=O)c2ccccc2)NC2=C(C(=O)CCC2)C1c1ccco1 (centres undefined) do in these assays?
A350 autofl: inactive; 4-MU autofl: inactive

What do the screens show for `COc1ccccc1NC1=C(C)C(=O)CC1`?
CRE-bla Fsk: -5%; HSD17B inhib: -5%; AID923: -2%; HADH2 inhib: -1%

What do the screens show for `O=C(CSCc1n[nH]c(=O)[nH]1)NCCOc1cccc(Oc2ccccc2)c1`?
CRE-bla Fsk: -1%; HSD17B inhib: 5%; AID923: 10%; A350 autofl: 1.9e-07M*; HADH2 inhib: 8%; 4-MU autofl: 1.7e-07M*

Results for C[C@@]12C=CC(=O)C=C1CC[C@H]1[C@H]3CC[C@](O)(C(=O)CO)[C@]3(C)CC(=O)[C@@H]12 ?
CRE-bla Fsk: -1%[17.1 µM]; HSD17B inhib: 10µM*; AID923: -2%[25.7 µM]; A350 autofl: inactive; HADH2 inhib: 0%[25.6 µM]; 4-MU autofl: inactive

How did COC(=O)Cn1c(=O)cnc2ccccc21 do in these assays?
CRE-bla Fsk: 0%; HSD17B inhib: inconclusive; AID923: 1%; A350 autofl: 6.3e-08M*; HADH2 inhib: 21%; 4-MU autofl: 6.5e-08M*

Results for CCOC(=O)N1CCN(C(=O)CSCC(=O)Nc2nc(-c3cccs3)cs2)CC1 ?
CRE-bla Fsk: 12%; HSD17B inhib: -26%; AID923: 2%; A350 autofl: 7.1e-08M*; HADH2 inhib: 0%; 4-MU autofl: 7.4e-08M*

What do the screens show for `O=C(c1ccc(=O)oc1)N1CCCc2ccccc21`?
CRE-bla Fsk: 0%; HSD17B inhib: 25µM*; AID923: 17%; A350 autofl: 2.9e-08M*; HADH2 inhib: 20µM*; 4-MU autofl: 8.6e-08M*

How did CCN(CC)CCCN1C(=O)c2oc3ccccc3c(=O)c2C1c1cccc(OC)c1OC (centres undefined) do in these assays?
CRE-bla Fsk: -4%; HSD17B inhib: 4%; AID923: 4%; A350 autofl: 1.6e-08M*; HADH2 inhib: 10%; 4-MU autofl: 1.2e-08M*

How did N[C@H](C(=O)O)[C@H](N)C(=O)O do in these assays?
CRE-bla Fsk: 4%[7.6 µM]; HSD17B inhib: 6%[11.4 µM]; AID923: 1%[11.5 µM]; A350 autofl: inactive; HADH2 inhib: 14%[11.4 µM]; 4-MU autofl: inactive

Results for Cc1cccc(-n2ncc3c(NC4CCCCC4)ncnc32)c1 ?
CRE-bla Fsk: inconclusive; HSD17B inhib: inconclusive; AID923: -4%; HADH2 inhib: 5%

How did CN(C)Cc1nc2c(c(=O)[nH]1)C1(CCCCC1)Cc1ccccc1-2 do in these assays?
CRE-bla Fsk: 2%; HSD17B inhib: 1%; AID923: 6%; A350 autofl: inactive; HADH2 inhib: -17%; 4-MU autofl: inactive

What do the screens show for `CCC(C)(C)NC(=O)C(c1ccc(F)cc1)N(Cc1ccco1)C(=O)c1snc(C(N)=O)c1N` (centres undefined)?
CRE-bla Fsk: 7%; HSD17B inhib: 25µM*; AID923: 3%; A350 autofl: 1.6e-07M*; HADH2 inhib: 15%; 4-MU autofl: 1.4e-07M*

What do the screens show for `O=C(c1coc(=O)c(Br)c1)N1CCOCC1`?
A350 autofl: 1.3e-06M*; 4-MU autofl: 1.2e-06M*

What do the screens show for `CCOC(=O)C1=C(C)NC(=O)NC1c1cc(Br)c(O)c(OC)c1` (centres undefined)?
CRE-bla Fsk: 15%; HSD17B inhib: 9%; AID923: -2%; A350 autofl: inactive; HADH2 inhib: 2%; 4-MU autofl: inactive

Results for COc1ccc(CNc2nc3c(c(C(F)(F)F)n2)CCCCC3)cc1 ?
CRE-bla Fsk: inconclusive; HSD17B inhib: 25µM*; AID923: 1%; A350 autofl: inactive; HADH2 inhib: -5%; 4-MU autofl: inactive

Results for O=C(O)Cc1ccc2[nH]c3ccc(CC(=O)O)cc3c2c1 ?
CRE-bla Fsk: inconclusive; HSD17B inhib: 25µM*; AID923: 1%; A350 autofl: inconclusive; HADH2 inhib: -21%; 4-MU autofl: inconclusive

How did O=C(c1cccc(F)c1)N1CCC2(CCCN(c3ccncc3)C2)CC1 do in these assays?
CRE-bla Fsk: 7%; HSD17B inhib: 6%; AID923: 3%; A350 autofl: inactive; HADH2 inhib: 0%; 4-MU autofl: inactive

Results for COc1cccc(C2c3c(oc4ccccc4c3=O)C(=O)N2CCCN(C)C)c1OC (centres undefined) ?
CRE-bla Fsk: -12%; HSD17B inhib: -2%; AID923: 2%; A350 autofl: 1.6e-08M*; HADH2 inhib: 17%; 4-MU autofl: 1.6e-08M*
